Test results taken from the supplement of paper PMC10849652.
Of roughly 7,900 targets only a part is listed; those with a hit were picked by preference. About 0.6% of all pairs of compound and target were hits.

What follows are targets tested with CC(C)(O)CC(=O)NCCn1ccc2ncnc(Nc3ccc(Oc4cccc(C(F)(F)F)c4)c(Cl)c3)c21 (assay: log2 fold change, soluble protein after heating vs DMSO (PISA); higher = thermal stabilisation; K562 cells, 10 uM, 30 min; active = over 0.2 and 3.5 SD of the protein, either way, in both replicates (recomputed)).
Outline: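 For each measurement, 10 μM compound was applied for 30 min to K562 cells at 2×10^6 cells/mL. Aliquots were heated for 3 min across 48°C-58°C, pooled, and extracted in PBS with 0.5% NP-40 at 4°C; the supernatant after 21,000xg for 90 min was soluble protein. This was quantified by TMTpro 16plex LC-MS/MS with channel sums equalised, and thermal stability was reported relative to control samples from duplicates, on a log2 fold-change scale.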

UniProt Q96E09, sequence (Q96E09 whole entry, looked up): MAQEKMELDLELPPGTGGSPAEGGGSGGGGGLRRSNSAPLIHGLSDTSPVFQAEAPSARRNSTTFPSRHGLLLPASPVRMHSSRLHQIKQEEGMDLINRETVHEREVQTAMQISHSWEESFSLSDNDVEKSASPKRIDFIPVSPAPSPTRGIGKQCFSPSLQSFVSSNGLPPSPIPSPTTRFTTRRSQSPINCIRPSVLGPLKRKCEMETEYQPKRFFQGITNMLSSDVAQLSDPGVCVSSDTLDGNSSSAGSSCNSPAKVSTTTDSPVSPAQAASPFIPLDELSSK
UniProt Q58WW2, sequence (Q58WW2 whole entry, looked up): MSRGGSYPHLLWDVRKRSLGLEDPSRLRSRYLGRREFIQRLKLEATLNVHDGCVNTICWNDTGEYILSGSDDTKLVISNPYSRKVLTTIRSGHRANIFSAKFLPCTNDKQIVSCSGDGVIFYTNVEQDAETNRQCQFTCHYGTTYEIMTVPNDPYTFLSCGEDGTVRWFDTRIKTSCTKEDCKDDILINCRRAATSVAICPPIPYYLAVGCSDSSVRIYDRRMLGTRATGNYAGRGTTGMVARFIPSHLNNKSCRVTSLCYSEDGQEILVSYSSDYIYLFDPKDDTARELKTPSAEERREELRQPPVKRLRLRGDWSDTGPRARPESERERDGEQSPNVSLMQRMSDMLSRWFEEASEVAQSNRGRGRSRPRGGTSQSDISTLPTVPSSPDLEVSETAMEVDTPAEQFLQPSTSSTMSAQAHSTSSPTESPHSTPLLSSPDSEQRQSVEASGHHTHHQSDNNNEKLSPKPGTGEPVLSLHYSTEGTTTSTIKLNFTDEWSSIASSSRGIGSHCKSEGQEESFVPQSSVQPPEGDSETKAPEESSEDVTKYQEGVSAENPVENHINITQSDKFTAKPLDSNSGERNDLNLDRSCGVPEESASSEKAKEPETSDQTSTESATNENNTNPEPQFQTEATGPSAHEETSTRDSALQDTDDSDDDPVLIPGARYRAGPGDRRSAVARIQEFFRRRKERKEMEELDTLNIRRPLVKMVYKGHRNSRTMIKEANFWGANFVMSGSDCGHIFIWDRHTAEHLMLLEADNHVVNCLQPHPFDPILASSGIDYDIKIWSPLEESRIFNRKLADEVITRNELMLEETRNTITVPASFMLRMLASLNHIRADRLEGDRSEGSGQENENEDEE
UniProt P60842, sequence (P60842 whole entry, looked up): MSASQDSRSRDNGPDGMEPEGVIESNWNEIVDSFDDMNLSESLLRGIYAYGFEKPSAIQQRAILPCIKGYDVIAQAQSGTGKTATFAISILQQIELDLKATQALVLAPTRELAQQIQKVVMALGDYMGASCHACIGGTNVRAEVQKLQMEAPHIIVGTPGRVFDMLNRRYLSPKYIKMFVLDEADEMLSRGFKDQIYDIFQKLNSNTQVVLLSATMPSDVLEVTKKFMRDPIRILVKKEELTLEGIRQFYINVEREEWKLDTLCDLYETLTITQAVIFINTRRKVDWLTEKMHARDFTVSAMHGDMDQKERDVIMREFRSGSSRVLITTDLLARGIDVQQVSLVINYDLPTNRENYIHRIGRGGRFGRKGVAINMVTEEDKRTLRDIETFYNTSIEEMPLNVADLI
UniProt Q96KP1, sequence (Q96KP1 whole entry, looked up): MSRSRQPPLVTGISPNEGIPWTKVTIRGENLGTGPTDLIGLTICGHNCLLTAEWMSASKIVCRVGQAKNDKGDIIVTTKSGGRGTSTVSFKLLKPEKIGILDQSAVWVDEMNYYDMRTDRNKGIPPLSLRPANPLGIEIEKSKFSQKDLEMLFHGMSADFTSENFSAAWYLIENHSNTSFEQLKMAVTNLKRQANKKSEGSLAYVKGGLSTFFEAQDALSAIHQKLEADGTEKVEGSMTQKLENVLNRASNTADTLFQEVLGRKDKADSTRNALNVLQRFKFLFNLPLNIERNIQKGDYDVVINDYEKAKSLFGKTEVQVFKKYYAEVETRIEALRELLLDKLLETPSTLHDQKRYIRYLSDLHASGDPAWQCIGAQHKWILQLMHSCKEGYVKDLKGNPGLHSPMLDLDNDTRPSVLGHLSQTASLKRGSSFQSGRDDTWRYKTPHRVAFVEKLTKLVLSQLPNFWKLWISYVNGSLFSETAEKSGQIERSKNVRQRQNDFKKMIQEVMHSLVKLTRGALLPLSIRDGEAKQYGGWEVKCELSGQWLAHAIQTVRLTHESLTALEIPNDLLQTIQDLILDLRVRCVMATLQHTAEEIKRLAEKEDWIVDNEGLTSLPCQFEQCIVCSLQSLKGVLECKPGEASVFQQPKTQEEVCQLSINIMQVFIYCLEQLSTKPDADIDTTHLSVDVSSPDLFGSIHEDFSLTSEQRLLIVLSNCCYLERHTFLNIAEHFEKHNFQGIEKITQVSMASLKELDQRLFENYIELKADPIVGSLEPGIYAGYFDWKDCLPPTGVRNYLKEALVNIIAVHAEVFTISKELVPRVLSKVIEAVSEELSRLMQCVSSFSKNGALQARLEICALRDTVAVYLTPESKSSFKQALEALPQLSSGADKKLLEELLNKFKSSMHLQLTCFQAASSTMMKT
UniProt Q5QP82, sequence (Q5QP82 whole entry, looked up): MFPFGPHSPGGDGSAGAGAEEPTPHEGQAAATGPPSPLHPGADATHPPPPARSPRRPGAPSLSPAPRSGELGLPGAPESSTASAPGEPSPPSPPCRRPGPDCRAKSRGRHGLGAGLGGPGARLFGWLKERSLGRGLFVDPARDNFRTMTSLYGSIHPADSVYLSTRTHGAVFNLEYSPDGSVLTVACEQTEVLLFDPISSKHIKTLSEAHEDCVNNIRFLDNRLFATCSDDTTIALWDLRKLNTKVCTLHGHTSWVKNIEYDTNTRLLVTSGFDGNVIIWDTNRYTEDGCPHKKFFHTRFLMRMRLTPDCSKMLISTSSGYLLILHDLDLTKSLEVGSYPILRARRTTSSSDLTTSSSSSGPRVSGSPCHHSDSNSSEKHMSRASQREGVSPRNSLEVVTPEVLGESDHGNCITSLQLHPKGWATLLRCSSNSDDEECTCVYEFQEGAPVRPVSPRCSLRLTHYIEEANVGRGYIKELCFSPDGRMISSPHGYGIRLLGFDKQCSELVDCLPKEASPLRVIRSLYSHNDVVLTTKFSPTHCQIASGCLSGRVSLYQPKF
UniProt O75822, sequence (O75822 whole entry, looked up): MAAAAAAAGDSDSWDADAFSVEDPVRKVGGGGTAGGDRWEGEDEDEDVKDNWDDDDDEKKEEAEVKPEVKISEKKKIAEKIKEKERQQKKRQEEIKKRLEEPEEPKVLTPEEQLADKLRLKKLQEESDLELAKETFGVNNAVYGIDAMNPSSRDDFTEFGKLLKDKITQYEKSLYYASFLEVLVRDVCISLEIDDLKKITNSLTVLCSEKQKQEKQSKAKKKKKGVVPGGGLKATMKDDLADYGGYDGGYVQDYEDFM
UniProt Q96DA6, sequence (Q96DA6 whole entry, looked up): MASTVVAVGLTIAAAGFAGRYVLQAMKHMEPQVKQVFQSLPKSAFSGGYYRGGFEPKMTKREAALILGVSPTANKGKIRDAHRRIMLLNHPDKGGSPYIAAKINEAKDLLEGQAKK
UniProt Q9H4H8, sequence (Q9H4H8 whole entry, looked up): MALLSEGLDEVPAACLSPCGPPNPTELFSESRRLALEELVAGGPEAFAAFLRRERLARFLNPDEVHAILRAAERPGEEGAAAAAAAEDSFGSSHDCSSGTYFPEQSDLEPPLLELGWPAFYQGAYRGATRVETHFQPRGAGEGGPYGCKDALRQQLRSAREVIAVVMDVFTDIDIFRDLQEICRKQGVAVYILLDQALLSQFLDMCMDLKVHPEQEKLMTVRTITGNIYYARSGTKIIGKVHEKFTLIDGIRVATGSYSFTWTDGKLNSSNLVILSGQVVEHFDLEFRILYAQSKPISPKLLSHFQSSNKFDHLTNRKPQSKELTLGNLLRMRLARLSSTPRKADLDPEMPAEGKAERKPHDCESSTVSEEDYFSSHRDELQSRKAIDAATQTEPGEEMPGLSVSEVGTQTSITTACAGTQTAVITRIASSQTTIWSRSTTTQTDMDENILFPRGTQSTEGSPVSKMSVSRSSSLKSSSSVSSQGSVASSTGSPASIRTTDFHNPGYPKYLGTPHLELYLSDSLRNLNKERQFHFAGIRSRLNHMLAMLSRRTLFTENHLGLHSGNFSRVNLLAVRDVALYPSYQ
UniProt Q5QJE6, sequence (Q5QJE6 whole entry, looked up): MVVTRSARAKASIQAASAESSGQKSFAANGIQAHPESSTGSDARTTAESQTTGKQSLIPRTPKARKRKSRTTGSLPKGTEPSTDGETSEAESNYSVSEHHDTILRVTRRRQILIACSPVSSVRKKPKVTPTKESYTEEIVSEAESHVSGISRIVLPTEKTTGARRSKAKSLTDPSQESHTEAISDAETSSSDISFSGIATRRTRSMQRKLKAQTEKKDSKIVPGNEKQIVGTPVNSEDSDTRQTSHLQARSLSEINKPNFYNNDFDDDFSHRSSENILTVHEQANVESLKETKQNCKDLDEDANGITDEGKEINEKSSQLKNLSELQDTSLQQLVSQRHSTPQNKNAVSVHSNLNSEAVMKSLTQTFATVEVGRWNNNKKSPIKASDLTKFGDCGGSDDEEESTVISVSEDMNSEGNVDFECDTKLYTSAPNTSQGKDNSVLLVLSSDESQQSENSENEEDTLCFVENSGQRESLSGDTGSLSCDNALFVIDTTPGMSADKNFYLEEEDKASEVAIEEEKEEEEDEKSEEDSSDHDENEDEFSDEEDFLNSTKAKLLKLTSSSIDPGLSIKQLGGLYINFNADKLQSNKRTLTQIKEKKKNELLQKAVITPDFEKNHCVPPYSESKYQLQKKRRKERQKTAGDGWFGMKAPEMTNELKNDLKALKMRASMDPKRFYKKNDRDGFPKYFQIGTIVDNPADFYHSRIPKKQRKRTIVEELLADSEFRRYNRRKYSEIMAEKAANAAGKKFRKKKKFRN
UniProt Q9NSI2, sequence (Q9NSI2 whole entry, looked up): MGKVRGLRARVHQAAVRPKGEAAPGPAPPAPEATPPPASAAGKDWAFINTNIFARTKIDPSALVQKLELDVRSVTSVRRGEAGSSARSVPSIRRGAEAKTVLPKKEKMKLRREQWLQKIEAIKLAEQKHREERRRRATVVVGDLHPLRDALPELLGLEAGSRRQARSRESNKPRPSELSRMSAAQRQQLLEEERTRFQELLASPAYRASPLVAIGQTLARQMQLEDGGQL

log2 fold change, inactive:
EOGT (UniProt Q5NDL2) 0.016
CUEDC2 (UniProt Q9H467) -0.056
DDX5 (UniProt P17844) -0.189
EIF4E2 (UniProt O60573) -0.036
ERLIN1 (UniProt O75477) -0.018
EEF1AKNMT (UniProt Q8N6R0) -0.097
EIF4A1 (UniProt P60842) -0.151
DCTPP1 (UniProt Q9H773) -0.039
DNAJB12 (UniProt Q9NXW2) -0.032
DDX4 (UniProt Q9NQI0) 0.203
EXOC2 (UniProt Q96KP1) -0.052
DMAC1 (UniProt Q96GE9) 0.072
EEA1 (UniProt Q15075) 0.013
DDX46 (UniProt Q7L014) -0.18
CYP51A1 (UniProt Q16850) 0.245
DCTN1 isoform 4 (UniProt Q14203) -0.086
CWC27 (UniProt Q6UX04) -0.08
DNAJC19 (UniProt Q96DA6) -0.054
DUS2 (UniProt Q9NX74) -0.161
ECH1 (UniProt Q13011) -0.112
DBT (UniProt P11182) 0.006
FAAP100 (UniProt Q0VG06) -0.085
FAM207A (UniProt Q9NSI2) -0.033
EEF1D isoform 2 (UniProt P29692) -0.006
DNAH11 (UniProt Q96DT5) 0.047
DAB2 (UniProt P98082) -0.119
DYNC1LI2 (UniProt O43237) 0.03
DNAJC7 (UniProt Q99615) -0.022
DLD (UniProt P09622) -0.043
DCAF10 (UniProt Q5QP82) -0.041
DCAF6 isoform 3 (UniProt Q58WW2) -0.022
FAM122A (UniProt Q96E09) 0.105
FAM83D (UniProt Q9H4H8) -0.035
DNAJB1 (UniProt P25685) -0.012
DNTTIP2 (UniProt Q5QJE6) 0.046
CTSL (UniProt P07711) -0.014
CTSV (UniProt O60911) -0.005
EDC3 (UniProt Q96F86) -0.117
EIF3J (UniProt O75822) -0.031
